In PubChem BioAssay:

experiment: binders of probe aFGF10 on microarray, primary screen, stem cell growth factor project, biochemical, small-molecule microarray, fluorescence 635/667 (AID 1071); settings: higher = more signal;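 note: score merges 667 nm spot intensity and signal to noise from triplicate slides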

Row | SMILES | composite z-score
1 | O=C1O[C@@H](c2ccccc2)[C@@H](c2ccccc2)N2[C@@H](c3ccc(O)cc3)[C@]3(C(=O)Nc4ccc(C#CC5=CCCCC5)cc43)[C@@H](C(=O)N3CCN(c4ncccn4)CC3)[C@H]12 | 0.323
2 | CC(C)C[C@@H]1NC(=O)[C@H]2C[C@@H](C(=O)NCCCCCC[N+](C)(C)C)[C@@H](c3cccc(OCCO)c3)N2C1=O | -0.214
3 | CCOC(=O)C[C@H]1[C@H](OC(=O)c2ccccc2-c2ccccc2)[C@@H](NC(=O)c2ccc3ccccc3n2)c2cc(OCCCO)ccc2N1C(=O)c1ccc2ccccc2n1 | 0.304
4 | C[C@H]1C2=C3C(CC[C@H]4C(OCc5ccc(F)cc5C(F)(F)F)OC[C@](C)([C@@H]34)N(C(=O)OC(C)(C)C)C2)C(CO)C1CO (stereo not given in full) | -0.0807
5 | CCOc1cc(C(O)C2C=CC3C(=O)N(C)C(=O)C3N2N2CCCCC2)ccc1O (stereo not given) | 0.348
6 | C=C(COC)/C(=C/C[C@@H](OC(=O)c1ccncc1)c1cccc(OCCO)c1)c1cnc2ccccc2c1 | 1.19
7 | C=C(CCCC)/C(=C/C[C@@H](OC(C)=O)c1ccc(CO)o1)c1cc(C(=O)OC)ccc1OC | 0.866
8 | CC(C)(C)OC(=O)CC[C@]1(C(=O)NCCN2CCOCC2)N=C(c2ccc(OCCCO)cc2)O[C@H]1c1ccccc1N=[N+]=[N-] | 0.606
9 | Cc1ccc(S[C@]2(C(=O)NCC(F)(F)F)CC(=O)N(Cc3ccccc3)[C@@H]2c2ccc(CO)cc2)cc1 | -0.453
10 | COc1ccc(C#Cc2ccc3c(c2)[C@]2(C(=O)N3)[C@H](C(=O)N3CCc4cc(OC)c(OC)cc4C3)[C@H]3C(=O)O[C@H](c4ccccc4)[C@H](c4ccccc4)N3[C@@H]2c2ccc(O)cc2)cc1 | 0.282
11 | CN1C(=O)[C@@]2(CCS(=O)(=O)c3ccccc3)N=C(c3ccc(OCCCO)cc3)O[C@H]2c2ccccc21 | 0.832
12 | CC(C)C(=C=CC[C@@H](O)c1ccccc1OCCO)C[C@@H](O)COCc1ccccc1 | 0.729
13 | COc1ccc(C(O)C2C=CC3C(=O)N(Cc4ccccc4)C(=O)C3N2n2cnnc2)c2ccccc12 (stereo not given) | -0.522
14 | CCOC(=O)C[C@H]1[C@H](OC(=O)c2ccccc2-c2ccccc2)[C@@H](NC(=O)CC(C)C)c2cc(OCCCO)ccc2N1C(=O)c1ccc2ccccc2n1 | 0.414
15 | C=CC[C@H](OC(=O)Nc1ccc(OC)cc1)c1ccc(O)c2ccccc12 | 0.517
16 | COc1ccc(C(O)C2C=CC3C(=O)N(c4ccccc4)C(=O)C3N2Nc2ccccc2)cc1OCc1ccccc1 (stereo not given) | 1.1
17 | O=C1NC(=O)C2C1C=CC(C(O)c1cc(C(F)(F)F)cc(C(F)(F)F)c1)N2Nc1ccc(Cl)cc1Cl (stereo not given) | 0.404
18 | C=CCC(OC(C)=O)[C@@H]1[C@@H](N(Cc2cc3ccccc3o2)C(=O)Cc2ccc(F)cc2)c2cc(OCCCO)ccc2N1C(=O)c1ccc2ccccc2n1 (stereo not given in full) | 0.0991

Row | SMILES | composite z-score
19 | COCCOC(=O)N1C(=O)[C@@]2(c3cc(C#CC4=CCCCC4)ccc31)[C@H](c1ccc(O)cc1)N1[C@H](c3ccccc3)[C@H](c3ccccc3)OC(=O)[C@H]1[C@@H]2C(=O)Nc1nc2ccccc2s1 | 0.969
20 | COCCOC(=O)N1C(=O)[C@@]2(c3cc(C#CC4(O)CCCCCC4)ccc31)[C@H](C(N)=O)[C@H]1C(=O)O[C@H](c3ccccc3)[C@H](c3ccccc3)N1[C@@H]2c1ccc(O)cc1 | 0.544
21 | COC(=O)[C@H](Cc1ccccc1)N1CC(/C=C/C2CC2)=C[C@@H]1[C@@H](O)Cc1ccccc1 | 1.23
22 | C=C(/C(=C/C[C@@H](OC(=O)c1ccncc1)c1ccccc1OCCO)c1cc(C(=O)OC)ccc1OC)C(C)C | 0.533
23 | COc1cc(CO)cc(I)c1O[C@H]1C=C(C(=O)NCCO)C[C@@H](N(Cc2ccc(F)cc2)C(=O)C2CCCO2)[C@@H]1O (stereo not given in full) | 0.122
24 | NC(=O)NCC#Cc1ccc2c(c1)[C@]1(C(=O)N2)[C@H](c2ccc(O)cc2)N2[C@H](c3ccccc3)[C@H](c3ccccc3)OC(=O)[C@H]2[C@@H]1C(=O)Nc1nc2ccccc2s1 | 0.478
25 | CCOC(=O)C1=CC[C@@H](c2cc(Cl)ccc2Cl)N(S(=O)(=O)c2ccc(C)cc2)[C@H]1c1ccc(OC)cc1 | 0.582
26 | COc1ccc(NN2C(C(O)c3ccccn3)C=CC3C(=O)N(C4CCCCC4)C(=O)C32)cc1 (stereo not given) | 0.467
27 | COc1ccc([Si](C)(C)[C@H]2[C@H](CCO)O[C@@]3(C(=O)N(Cc4cccc(N5CCCCC5=O)c4)c4ccccc43)[C@@H]2C)cc1 | 0.375
28 | CCCC[C@@H]1C[C@H]1[C@@H](NC(=O)c1cccnc1)c1ccc(-c2ccccc2)cc1 | -0.522
29 | C=CCNC(=O)[C@@H]1[C@H]2C(=O)O[C@H](c3ccccc3)[C@H](c3ccccc3)N2[C@H](c2ccc(OCCO)cc2)[C@@]12C(=O)N(C(=O)OCCOC)c1ccc(C#CC3=CCCCC3)cc12 | 0.59
30 | CC(C)NC(=O)[C@@]1(C)c2ccccc2C(=O)N(C(C)C)[C@H]1c1ccc(CO)cc1 | -0.564
31 | COCCOC(=O)N1C(=O)[C@@]2(c3cc(C#CC4(O)CCCCCC4)ccc31)[C@H](c1ccccc1OCCO)N1[C@H](c3ccccc3)[C@H](c3ccccc3)OC(=O)[C@H]1[C@@H]2C(N)=O | 0.498
32 | O=C1c2ccccc2[C@](Cc2ccccc2I)(C(=O)NCc2ccccc2)[C@H](c2ccc(CO)cc2)N1C1CCCCC1 | 0.753
33 | COC(=O)[C@@]1(Cc2ccc(OC)cc2)[C@H]2c3cc(C(=O)N(C)C)n(Cc4ccccc4)c3C[C@H]2CN1C(=O)c1ccccc1 | 0.0679
34 | COC(=O)[C@]1(CCS(=O)(=O)c2ccccc2)N=C(c2ccc(OCCCO)cc2)O[C@@H]1c1ccccc1CN=[N+]=[N-] | 0.169
35 | CC(C)(C)OC(=O)CC[C@]1(C(=O)N2CCOCC2)N=C(c2ccc(OCCCO)cc2)O[C@H]1c1ccccc1 | 0.724
